# Shown are actives, neighbours in structure and some others; about 2.4% of the full set was active somewhere.
# D2 PAM-1: Beta-Arrestin HTS for Positive Allosteric Modulators of the Human D2 Dopamine Receptor: Potentiators. D(2) dopamine receptor (Homo sapiens), P14416. DiscoveRx D2 beta-arrestin cells, luminescence, 90 min; 100% = 57 uM dopamine signal. potentiation, % (test concentration not listed). actives 0.23% (n = 360,000). AID 624464, 2012; in the data active = potentiation above about 50%; inconclusive = mostly about 30% to 49%
# Target sequence (P14416 whole entry, looked up): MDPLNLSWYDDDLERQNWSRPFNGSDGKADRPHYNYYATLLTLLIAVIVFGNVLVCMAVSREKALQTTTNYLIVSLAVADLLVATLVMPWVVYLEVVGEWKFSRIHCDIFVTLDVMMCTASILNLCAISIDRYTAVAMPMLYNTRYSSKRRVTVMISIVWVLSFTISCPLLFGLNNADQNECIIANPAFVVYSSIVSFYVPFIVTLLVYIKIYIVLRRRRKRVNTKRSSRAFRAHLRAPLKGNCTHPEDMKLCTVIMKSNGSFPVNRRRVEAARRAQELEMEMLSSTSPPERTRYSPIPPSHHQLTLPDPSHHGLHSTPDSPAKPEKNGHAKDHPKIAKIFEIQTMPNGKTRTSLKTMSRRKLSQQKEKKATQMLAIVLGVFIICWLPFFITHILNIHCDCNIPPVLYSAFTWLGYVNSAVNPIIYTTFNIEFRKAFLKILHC
#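 PathHunter beta-arrestin assay in DiscoveRx D2 cells. Compounds were added with an EC20 of dopamine (50 nM final) for 90 min at 37 deg C. Luminescence was read 1 h after detection reagent, with 57 uM dopamine as the EC100 control.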
# D2 PAM-2: HTS Assay for Positive Allosteric Modulators of the Human D2 Dopamine Receptor: Primary Screen for Potentiators | HEK293 T-REx D2, calcium flux, EC20 dopamine potentiation | potentiation, % at 10 µM | actives 0.34% (n = 340,000);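 active = potentiation over 3 SD above the plate norm, cut at about 30% in these data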
#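 Cells plated with tetracycline inducer and held overnight at 30 C; calcium dye loaded 30–90 min at room temperature; baseline taken, compound added and read 180 s; EC20 dopamine then added and read 180 s.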
# D2 ag-1: Beta-Arrestin HTS for Positive Allosteric Modulators of the Human D2 Dopamine Receptor: Agonists; activation, % (concentration not given with the values); DiscoveRx PathHunter D2 beta-arrestin, luminescence, 90 min; 100% = 57 uM dopamine signal; D(2) dopamine receptor (Homo sapiens), P14416; AID 624465, 2012; actives 0.084% (n = 360,000); in the data active = activation above about 40%; inconclusive = between about 15% and that limit
#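 DiscoveRx PathHunter D2 beta-arrestin cells (2,100/well) attached overnight, then compound-stimulated 90 min at 37 C in HBSS/10 mM HEPES/0.1% Tween-20 buffer; beta-galactosidase complementation read by luminescence after 1 h at ambient temperature. Dopamine 57 uM final (EC100) as control.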
# D2 antag: HTS Assay for Allosteric Antagonists of the Human D2 Dopamine Receptor: Primary Screen for Antagonists. D(2) dopamine receptor (Homo sapiens), P14416. HEK293 TREx D2 cells, calcium flux, dopamine EC80. inhibition, % at 10 µM. actives 2% (n = 340,000). AID 485344, 2010; in the data active = inhibition above about 30%; inactive = below that, where a call was filed
#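 Tetracycline-induced HEK293 TREx cells expressing D2 receptor forced-coupled to calcium signalling, loaded with no-wash calcium dye. Compounds added and calcium flux read 180 s, then dopamine added at EC80 and read a further 180 s.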
# D2 ag-2: HTS Assay for Allosteric Agonists of the Human D2 Dopamine Receptor: Primary Screen for Agonists; D(2) dopamine receptor (Homo sapiens), P14416; HEK293 T-REx D2 cells, calcium flux agonist mode; activation, % at 2 µM; actives 0.53% (n = 340,000);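 active = activation over 3 SD above normal in the single-dose calcium agonist read, cut at about 30% in these data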
#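 In this primary screen, compounds producing a positive calcium signal within 180 s of addition to tetracycline-induced, force-coupled HEK293 Trex D2 cells are flagged; cells are dye-loaded with a no-wash calcium kit beforehand.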
# D3 arrestin ag: qHTS of D3 Dopamine Receptor Agonist: D3 Dopamine Receptor B-arrestin Agonist Confirmatory Assay | shares compounds with D2 ag-2 | DiscoveRx D3 beta-arrestin cells, luminescence, 90 min | Potency, µM (series often up to 76.9 µM), usual class: activators | actives 4% (n = 2,300); note: nearly all actives have a fitted effect of over 70% in size
# D2 ag-3: qHTS of D3 Dopamine Receptor Agonist: D2 Dopamine Receptor B-arrestin Agonist Counterscreen; shares compounds with D2 ag-2; DiscoveRx PathHunter D2 beta-arrestin, luminescence, 90 min; response scale: percent relative to full dopamine signal; Potency, µM (top dose mostly 76.9 µM), hits mostly activators; actives 5.9% (n = 2,300); AID 720507, 2013; note: nearly all actives have a fitted effect of over 70% in size
# A number is an active result; - = inactive; ? = inconclusive; . = not tested or not shown. Unless noted, calls come from the whole dose curve; as a rule, active = well fitted activation curve with a large enough effect; inconclusive = small, poorly fitted or top-dose-only effect; inactive = flat fitted curve, though single readings scatter.
SMILES,D2 PAM-1,D2 PAM-2,D2 ag-1,D2 antag,D2 ag-2,D3 arrestin ag,D2 ag-3
COc1ccc(C2C(C(=O)Nc3ccccc3)=C(C)Nc3c(C(=O)Nc4ccccc4)cnn32)cc1 (configuration not stated),.,-,.,.,-,.,.
Cc1cc(C)nc(/N=C(\N)Nc2cccc(OCc3ccccc3)c2)n1,-,-,-,63,77,-,-
COc1ccc(S(=O)(=O)N(Cc2cccnc2)Cc2cc3ccccc3[nH]c2=O)cc1,-,-,-,-,-,.,.
Cn1c(=NC(=O)c2ccc(S(=O)(=O)N3CCCc4ccccc43)cc2)sc2cc(S(C)(=O)=O)ccc21,-,-,-,-,-,.,.
O=C(CCN1CCN(c2ccccc2)CC1)NNC(=O)Cc1ccccc1Cl,-,-,-,48,81,-,-
Cc1sc2nc(C3CC3)nc(SCC(=O)N3CCc4ccccc4C3)c2c1C,-,-,-,-,-,.,.
Cc1c(Cl)cccc1N(CC(=O)NC1CCCCC1)S(C)(=O)=O,-,-,-,-,72.0,-,-
CN(C)S(=O)(=O)c1ccc(N2CCCC2)c(C(=O)N2CCN(S(=O)(=O)c3ccc(F)c(F)c3)CC2)c1,-,.,-,.,.,.,.
Cc1ccc(S(=O)(=O)NC(N)=NCCc2ccc(Cl)cc2)cc1C,-,-,-,-,-,.,.
O=C(CSc1nncs1)NNC(=O)c1ccco1,-,-,-,-,-,-,-
CCOc1ccc(NC(=O)Cn2c(=O)oc3cc(S(=O)(=O)NC4CCCC4)ccc32)cc1,.,-,.,.,-,.,.
O=C(CCN1CCN(c2ccccc2)CC1)NNC(=O)Cc1c(F)cccc1Cl,-,-,-,60,79,?,-
COc1ccccc1CN1CC(C(=O)N(C)CCc2ccccn2)CCC1=O (configuration not stated),-,.,-,.,.,.,.
O=C(CSc1nc2nccnc2c(=O)n1CCc1c[nH]c2ccccc12)Nc1ccc(F)cc1,.,-,.,.,-,.,.
Cn1c(=O)cc(SCC(=O)N2CCN(Cc3ccc4c(c3)OCO4)CC2)c2ccccc21,-,-,-,40.9,37.7,-,-
COc1ccc(NC(=O)CSc2nnc(NC(=O)NC3CCCCC3)s2)cc1OC,.,-,.,.,-,.,.
CCS(=O)(=O)NCC(c1ccco1)N1CCN(c2ccc(OC)cc2)CC1 (configuration not stated),.,-,.,.,-,.,.
c1ccc(CNCC2COc3ccccc3O2)cc1 (configuration not stated),-,-,-,62,64,-,-
CCCn1c2ccccc2c2cnn(CC(=O)OC)c(=O)c21,-,-,-,-,41.1,-,-
Cn1c(CCN2CCN(c3ccccn3)CC2)nc2cc(NC(=O)COc3ccc(Cl)cc3)ccc21,-,-,-,37,-,-,?
COCCNC(=O)/C(C#N)=C/c1cc(C(C)C)c(OC)cc1C,-,-,-,-,-,.,.
Cc1ccc(C)c(S(=O)(=O)c2cn(C)c3cc(N4CCCCC4C)c(F)cc3c2=O)c1 (configuration not stated),.,-,.,.,-,.,.
COC(=O)c1c(-c2ccccc2OC)sc2ccccc12,-,-,-,-,-,-,-
CCc1ccc2c(CC(=O)NNC(=O)c3ccncc3)coc2c1,-,-,-,-,-,-,-
CCCn1cc(SCC(=O)NC2CCCC2)c2ccccc21,-,-,-,-,-,-,-
SMILES,D2 PAM-1,D2 PAM-2,D2 ag-1,D2 antag,D2 ag-2,D3 arrestin ag,D2 ag-3
CCCCn1c(/C=C/c2ccco2)nc2ccccc21,-,-,-,64,40,-,-
CCOC(=O)c1c(C)[nH]c(C)c1C(=O)Cn1nnc(-c2ccccc2C)n1,-,-,-,-,-,-,-
Cc1ccc(C2=CC(=O)C[C@H](c3ccc(F)cc3)C2)cc1,-,-,-,-,-,.,.
O=C(OCCc1cc2ccccc2c(=O)o1)c1cccc(Br)c1,-,-,-,-,-,-,-
O=C(Nc1cccc2ccccc12)c1ccc2sc([C@@H]3O[C@H](CO)[C@H](O)[C@H](O)[C@H]3O)nc2c1,-,.,-,.,.,.,.
Cc1cc(C(F)F)n2nc(C(=O)Nc3cc(C)on3)nc2n1,-,-,-,-,-,-,-
Cc1ccc(NC(=O)c2ccc(-n3cncn3)c([N+](=O)[O-])c2)cc1,-,-,-,-,-,.,.
CCOc1cc(N2CCOCC2)c(OCC)cc1NC(=O)COc1cccc(CC)c1,-,-,-,-,-,-,-
COC(=O)C1(C(F)(F)F)N=C(C(F)(F)F)Nc2ccc(Cl)cc21 (configuration not stated),-,.,-,.,.,.,.
COc1ccc(/C(O)=C/c2nc3ccc(C(=O)NCCc4cccc(C)c4)cc3[nH]c2=O)cc1OC,-,-,-,-,-,-,?
COc1ccc(C(=O)N/N=C/c2cn[nH]c2-c2ccc(OC)cc2OC)cc1,-,-,-,-,-,.,.
Cc1ccc(SCC(=O)Nc2cccc(C(=O)NC(C)(C)C)c2)cc1,-,-,-,-,-,.,.
CCCC(=O)Oc1ccc2c(C)cc(=O)oc2c1,-,-,-,-,-,.,.
Cc1cc(Cl)ccc1NC(=O)CN(C)C1=NS(=O)(=O)c2ccccc21,-,-,-,-,-,.,.
COc1ccc2c(c1)OC[C@H]1[C@H]2N2C(=O)CN(C)C(=O)[C@@]2(C)[C@H]1c1ccccc1,-,-,-,-,-,-,-
COc1ccc(N2CCN(Cc3nc(N)nc(N4CCCc5ccccc54)n3)CC2)cc1,-,-,-,-,49,-,-
COCCn1c(SCC(=O)Nc2sc(C)c(C)c2C#N)nnc1-c1ccc(OC)cc1,-,-,-,-,-,.,.
Cc1cn2c(=O)cc(COC(=O)c3ccc(NC(=O)COc4ccc(C)c(C)c4)cc3)nc2s1,.,-,.,.,-,.,.
CN1CCc2c(sc(/N=C/c3cc(Cl)ccc3O)c2C#N)C1,-,-,52.1,83.3,87.7,-,-
CCCC(=O)N1CCCC1(C)C(=O)Nc1cc(OC)c(OC)c(OC)c1 (configuration not stated),-,.,-,.,.,.,.
COc1ccc(C2=NOC3(CC(=O)N(c4ccc5ccccc5c4)C3=O)C2)c(OC)c1 (configuration not stated),-,-,-,-,-,-,-
COc1ccc(OC2C(=O)N(c3ccc(C)c(C)c3)C2c2ccc(OC)c(OC)c2)cc1 (configuration not stated),-,-,-,-,54,-,-

# Screening data from PubChem BioAssay.
